Test results from PubChem BioAssay (NCI).
Compounds without any hit were thinned out: in the full panel of roughly 83,000, 20% have a hit.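 The endpoint reported here, percent growth, reads 100 for growth as untreated, 0 for no net growth and -100 for all cells dead.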 Unmarked numbers belong to inactive results. Calls of active or inactive are those of the source. How the source made its calls: active means growth percent below 10; inactive means the rest.

Key:
Test in all cases: NCI-60 one-dose screen, 48 h (100 = growth as untreated, 0 = no growth, -100 = all killed)
Conditions in all cases: 10 µM unless noted
T-47D breast = test system: T-47D breast
MDA-MB-435 melanoma = test system: MDA-MB-435 melanoma
SW-620 colon = test system: SW-620 colon
MCF7 breast = test system: MCF7 breast
HCT-116 colon = test system: HCT-116 colon
HCC-2998 colon = test system: HCC-2998 colon
KM12 colon = test system: KM12 colon
BT-549 breast = test system: BT-549 breast

Structure (SMILES) | growth (T-47D breast) | growth (MDA-MB-435 melanoma) | growth (SW-620 colon) | growth (MCF7 breast) | growth (HCT-116 colon) | growth (HCC-2998 colon) | growth (KM12 colon) | growth (BT-549 breast)
CCN(CC)CCCCNc1c2ccc(Cl)cc2nc2ccc(OC)cc12 | -16.9% (active) | -89.2% (active) | -24.8% (active) | -30% (active) | -39.5% (active) | -78.6% (active) | -6.4% (active) | 
Cc1[nH]c(-c2cc(N)ccc2Cl)c2c1C(=O)CCCC2 | 19.8% | 15.5% | 64.6% |  | 29.4% | 33.5% | 32.6% | 
Oc1cccc2ccc(N/N=C/c3cc(CN4CCOCC4)c(O)c4ncccc34)nc12 | 26.9% | 23.8% | 26.2% | 18.6% | 23.5% | 26.6% | 13.7% | 
Cn1ccnc1C(=O)/C=C/c1ccccc1 | 18.4% | 10.8% | 5.92% (active) |  | 9.05% (active) |  | -20.6% (active) | 
COc1ccc2c(c1)C(=O)/C(=C/c1cccnc1)CC2 | 80.2% | 89.5% | 102% | 45.3% | 81.2% |  | 66.2% | 
CC(C)CSc1nc(N)nc2c1ncn2C1OC(CO)C(O)C1O (centres undefined) | 106% | 91% | 94.4% | 99.5% |  | 102% | 96.7% | 
CCCCC[C@H]1C/C=C2/C(=O)C=C[C@@H]2C/C=C\CCCC(=O)O1 | -2.9% (active) | -26.7% (active) | 0.0064% (active) | 0.464% (active) | -67.6% (active) |  | -83.6% (active) | 
COc1cc(C(=O)/C=C/c2cccnc2Nc2ccc(Cl)cc2)cc(OC)c1OC | -67.3% (active) | -58% (active) | -71.5% (active) | -54.4% (active) | -55.7% (active) | -84.3% (active) | -86.8% (active) | 
O=C(O)c1c(=O)cccc2ssc12 |  | 23.3% | -34.4% (active) | -17% (active) | 2.36% (active) | 13.5% | 3.59% (active) | 20.2%
CC/C=C\C/C=C\C[C@H]1C/C=C2/C(=O)C=C[C@@H]2C/C=C\CCC(=O)O1 | 23.4% | 0.314% (active) | 8.89% (active) | 26.1% | -48.7% (active) |  | -27.8% (active) | 
C=C1c2nc3ccccc3n2C=C(c2ccc(OC)cc2)N1Cc1ccccc1 | 59.9% | 95.1% | 88.7% | 86.3% | 73.7% | 82.1% | 98.5% | 
CC(C)(C)CC(C)(C)c1ccc(OCCOCC[N+](C)(C)Cc2ccccc2)cc1 | -7.78% (active) | -81.1% (active) | -39.2% (active) | -80.4% (active) | -27.9% (active) | -32.5% (active) | -91.3% (active) | 
COc1ccc2c(c1)O/C(=C\c1cccc(OCC(=O)Nc3nc4c(s3)CCCC4)c1)C2=O | 58.4% | 83.1% | 89.1% | 86.1% | 77.7% |  | 82% | 
NC(=O)c1cc(Cl)ccc1NC(=O)/C=C/c1ccccc1 | 14.9% | -13.3% (active) | 26.1% | 10.9% | 29.2% | 60.1% | 9.48% (active) | 
O=C(Cc1ccc(/C=C/C(=O)c2ncc[nH]2)cc1)Nc1ccc(F)cc1 | 19.3% | 32.6% | 4.06% (active) | 11.3% | 26.8% | 79.7% | 8.05% (active) | 
C=CC(=O)Nc1cccc(-c2nc(SC)nc(NCCc3ccc(OC)c(OC)c3)c2C#N)c1 | 8.57% (active) | 24.2% | 80.8% |  | 31.4% | 87.1% | 64.6% | 
O=C(O)COc1ccc(Cl)cc1C1CCCCC1 | 114% | 107% | 104% | 104% | 101% |  | 103% | 
C=C1C(=O)O[C@H]2[C@H]1CC/C(COC(=O)NCCc1ccc(OC)c(OC)c1)=C\CC[C@@]1(C)O[C@@H]21 | 33.2% | 58.3% | 18.9% | 34.8% | 5.66% (active) |  | 84.4% | 
CC(C)CC1C(=O)N2CCC[C@H]2C2(O)O[C@](NC(=O)C3C=C4c5cccc6[nH]c(Br)c(c56)C[C@H]4N(C)C3)(C(C)C)C(=O)N12 (some centres undefined) | 47.2% | 62.8% | 52.3% | 39.7% | 36.1% | 89.1% | 40.3% | 
Cc1cc(N2CCN(C)CC2)nc(NC2CCCC(Nc3ccnc4cc(Cl)ccc34)C2)n1 (centres undefined) | -48.5% (active) | -86% (active) | 2.79% (active) | -10.5% (active) | -69.6% (active) | 8.13% (active) | 10.4% | 
CC(C)(C)c1cc(C(C)(C)C)cc(S(=O)(=O)Nc2cc3ccccc3cc2C(=O)NCCN)c1 | 5.06% (active) | 0.859% (active) | -78% (active) | -10.6% (active) | 11.9% | -38.6% (active) | -33.4% (active) | 
Cc1nn(-c2cc(=O)[nH]c3ccccc23)c(N)c1C#N | 104% | 106% | 103% | 97.5% | 107% | 115% | 101% | 
c1ccc(-c2cc3n4c(-c5ccccc5)nn(-c5ccccc5)c4cnc-3n2)cc1 | 54.2% | 60.4% | 52.2% | 50.6% | 30.9% | 83.9% | 70.6% | 
O=C(/C=C/c1cccc(Cl)c1)c1ccc(O)c(CN2CCN(c3cc4c(cc3F)c(=O)c(C(=O)O)cn4C3CC3)CC2)c1 | 44.9% | 44.7% | 21.4% |  | 6.6% (active) | 61.3% | 51.2% | 
O=S(=O)(Nc1ccc(Cl)c(F)c1)c1ccc(-c2cnc(C3CC3)o2)cc1 |  | 3.28% (active) | 17.9% | 13% | 23.1% | 41.5% | 38.4% | 27.5%
O=C(CCl)Oc1ccc(-c2ccccc2)c(Br)c1 | 103% | 104% | 104% | 103% | 108% | 109% | 104% | 
C=CC(=O)Nc1cccc(-c2nc(SC)nc(NCCN3CCOCC3)c2C#N)c1 | 93% | 87.1% | 108% | 72.6% | 95.3% | 115% | 102% | 
COc1ccc2c(c1)C(=O)/C(=C/c1ccccn1)CC2 | 54.2% | 57.4% | 57.5% | 15.1% | 26.3% |  | -10% (active) | 

Structure (SMILES) | growth (T-47D breast) | growth (MDA-MB-435 melanoma) | growth (SW-620 colon) | growth (MCF7 breast) | growth (HCT-116 colon) | growth (HCC-2998 colon) | growth (KM12 colon) | growth (BT-549 breast)
O=C1C=C(O)C(=O)C(CC2=C(O)C(=O)C=C(O)C2=O)=C1O | 104% | 100% | 97.8% | 105% | 106% | 97.2% | 104% | 
O=C1c2cccc3cccc(c23)C(=O)N1CCCCCN1CCN(CCCCCOc2ccc(-c3nc4ccc(N5CCOCC5)cc4[nH]3)cc2)CC1 | 0.907% (active) | 36.4% | 17.1% | -25.7% (active) | 73% |  | 20.6% | 
CC(C)(C)c1cc(/C=N\NC(=O)/C=C/C=C/c2ccc3c(c2)OCO3)c(O)c(C(C)(C)C)c1 | 35% | 86.4% | 74.6% | 61.3% | 87.7% | 89.2% | 75.1% | 
N#Cc1cnn(-c2nc3c(Cl)cccc3s2)c1N |  | 87.1% | 94.7% | 68.1% | 61.7% | 91.1% | 88.7% | 90.4%
Cn1ncc2c(=O)nc3c(-c4ccccc4)n[nH]n3c21 | 95.6% | 101% | 107% | 92.8% | 97.6% | 99.2% | 113% | 
CSc1nc(-c2cccc(NC(=O)CCl)c2)c(C#N)c(=O)n1C |  | 54.5% | 27.3% | 20.6% | 7.55% (active) | 116% | 98.5% | 53.4%
CCn1c(O)c(/C=N/NC(=O)C(C)c2ccc(CC(C)C)cc2)sc1=S (centres undefined) |  | -44.4% (active) | 27.3% | 20.5% | 11.6% | 29.5% | 18.7% | 11.5%
COc1ccc(C(=O)c2sc3nc4c(c(-c5cccnc5)c3c2N)CCCC4)cc1OC |  | 91.7% | 107% | 90.2% | 88.2% | 110% | 76.3% | 74.6%
C=C(C)[C@@H]1CC[C@]2(C(=O)OC)CC[C@]3(C)[C@H](CC[C@@H]4[C@@]5(C)C/C(=C/c6cccc(I)c6)C(=O)C(C)(C)[C@@H]5CC[C@]43C)[C@@H]12 | 93.6% | 96.6% | 101% | 89.2% | 95.4% | 99.7% | 101% | 
CC(=O)Oc1ccc(Cl)cc1CN(C(C)=O)C1CCCCC1 |  | 115% | 105% | 97.6% | 102% | 99.4% | 112% | 107%
CCc1c(Nc2ccccc2C)nc(N)[nH]c1=O |  | 106% | 106% | 97% | 98.4% | 101% | 104% | 102%
Fc1ccc(CNc2cccc3[nH]c(C(F)(F)F)nc23)cc1 |  | 95.7% | 94.6% |  | 95.8% | 119% | 90.6% | 99%
COc1ccc(C(=O)c2sc3nc(C)cc(C)c3c2N)cc1OC |  | 91.8% | 99.5% | 84% | 87% | 99.1% | 94.3% | 93.2%
FC(F)(F)c1nc2c(NCc3ccc(-c4ccccc4)cc3)cccc2[nH]1 |  | 93.5% | 75.3% | 87% | 74.1% | 107% | 80.5% | 91.2%
Cc1cc(C)nc(SC2=C(Nc3cccc(Cl)c3)C(=O)N(Cc3ccccc3)C2=O)n1 |  | 61.4% [30 µM] | 72% [30 µM] | 49.8% [30 µM] | 43.5% [30 µM] |  | 83.7% [30 µM] | 65.5% [30 µM]
CC1=CC(=NN=c2cc(C)n([O-])c(C)c2)C=C(C)[N+]1=O |  | 85.9% | 101% | 19.3% | 83.1% | 63.2% | 95.3% | 75.1%
CCOc1nc(-c2ccccc2)cc2c(O)c(C(=O)N/N=C/c3ccc(O)cc3O)[nH]c(=O)c12 |  | 48.3% | 44.6% | 46.3% | 18.6% |  | 42.3% | 58.9%
COc1cc2c(cc1O)CC[C@@H]1[C@@H]2CC[C@]2(C)[C@@H](OCCN(C)C)CC[C@@H]12 |  | -56.8% (active) | 13.1% | 37.1% | 7.27% (active) |  | 24.2% | 43.5%
COC(=O)c1cccc(NC(=O)c2ccc(-c3cccc(N)c3)o2)c1 |  | 98.8% | 104% | 92.4% | 108% | 101% | 98% | 93.5%
O=C(COc1cccc(/C=C2\COc3ccccc3C2=O)c1)Nc1nccs1 |  | 53.5% | -40.7% (active) | -12.5% (active) | -100% (active) | -85.6% (active) | -44.6% (active) | -79.6% (active)
COc1cc(-c2nc3cc(Cl)c(Cl)cc3[nH]2)ccc1OCC(=O)N=Nc1c(O)[nH]c2ccccc12 |  | -94.9% (active) | -46.9% (active) | -76.1% (active) | -75.6% (active) | -91.1% (active) | -81.5% (active) | -90.3% (active)
OC(COc1cccc2ccccc12)CN1CCN(c2ccccc2Cl)CC1 (centres undefined) |  | 100% | 88.5% |  | 71.4% |  | 99.7% | 106%
Cc1ccccc1COc1ccc(-c2ccnn2-c2ccc(Cl)cc2)cc1 |  | 0.81% (active) | 29.7% | 31.9% | 38.1% | 89.1% | 50.7% | 75%
C=CC(=O)Nc1cccc(-c2nc(SC)nc(Nc3ccccc3OC)c2C#N)c1 |  | 18.7% | 17.2% | 2.55% (active) | 2.91% (active) | 81.3% | 82.8% | 57.1%
CC(=O)c1cc2c(N)c(C(=O)Nc3cccc4ccccc34)sc2nc1C |  | -34% (active) | 17.8% | 22.1% | 29.3% | 37.1% | 22% | 46.5%
C#Cc1cccc(NC(=O)c2ccccc2NC(=O)C=C)c1 |  | 103% [8.25 µM] | 109% [8.25 µM] | 82.4% [8.25 µM] | 102% [8.25 µM] | 104% [8.25 µM] | 97.8% [8.25 µM] | 102% [8.25 µM]
NC(=NCCCC1(c2ccccc2)CCCC1)Nc1ccc(Cl)cc1 |  | 10.9% | -32.9% (active) | 12.4% | 0.509% (active) |  | 15.2% | 86.8%
